According to the supplement of paper PMC8253809:
Where “and” joins values, the source holds several entries; their conditions need not be identical. Equal values may be shown once.

Columns and labels:
Test in all cases: growth inhibition (% activity, log2 RLU normalised to DMSO / staurosporine); higher = more growth inhibition
Conditions in all cases: 33 µM
DIPGX29 = tested on: DIPGX29 (H3.3 K27M diffuse intrinsic pontine glioma line)
Summary of the method: (§1)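 On Geltrex-coated 384-well plates, pHGG cell lines and H9-derived neural stem cells were grown with approved drugs pinned in at a single final concentration of about 33 μM, in triplicate, for 7 days at 37 °C, 5% CO2. Per-plate normalisation of log2-transformed CellTiter-Glo luminescence to % activity between solvent and positive control wells followed. Each growth-inhibition value is the median over the replicates.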

DIPGX37 = tested on: DIPGX37 (H3.3 K27M diffuse intrinsic pontine glioma line)
Summary of the method: as §1

DIPGX7 = tested on: DIPGX7 (H3.3 K27M diffuse intrinsic pontine glioma line)
Summary of the method: as §1

DIPGX9 = tested on: DIPGX9 (diffuse intrinsic pontine glioma line)
Summary of the method: as §1

HGGX39 = tested on: HGGX39 (paediatric high-grade glioma line)
Summary of the method: as §1

HGGX6 = tested on: HGGX6 (H3.3 G34R paediatric high-grade glioma line)
Summary of the method: as §1

HNSC = tested on: HNSC
Summary of the method: as §1

SUDIPGIV = tested on: SUDIPGIV (diffuse intrinsic pontine glioma line)
Summary of the method: as §1

SUDIPGVI = tested on: SUDIPGVI (diffuse intrinsic pontine glioma line)
Summary of the method: as §1

SUDIPGXIII = tested on: SUDIPGXIII (diffuse intrinsic pontine glioma line)
Summary of the method: as §1

Compound | growth inhibition (DIPGX29) | growth inhibition (DIPGX37) | growth inhibition (DIPGX7) | growth inhibition (DIPGX9) | growth inhibition (HGGX39) | growth inhibition (HGGX6) | growth inhibition (HNSC) | growth inhibition (SUDIPGIV) | growth inhibition (SUDIPGVI) | growth inhibition (SUDIPGXIII)
CCC(=O)NCC[C@@H]1CCc2ccc3c(c21)CCO3 | -0.665% | -0.134% | 1.26% | 0.325% | 1.29% | -0.174% | 3.01% | 0.00903% | 1.36% | 0.726%
COC(=O)C1=C(C)NC(C)=C(C(=O)OC2CCCN(Cc3ccccc3)C2)C1c1cccc([N+](=O)[O-])c1 (stereo not given) | 3.05% | 0.403% | 2.15% | 3.22% | 6.94% | -0.555% | 33.4% | 3.22% | -1.31% | 2.1%
COCCCC/C(=N\OCCN)c1ccc(C(F)(F)F)cc1 | 1.49% | 4.31% | 1.46% | 3.17% | 4.47% | -0.782% | -3.83% | 2.23% | 0.798% | 2.91%
CCCCN(CCCC)CCCOC(=O)c1ccc(N)cc1 | 2.46% | 2.29% | 5.01% | 2.44% | 6.95% | 5.63% | 8.9% | 1.64% | 3.72% | -1.97%
Clc1ccc(CCC(Cn2ccnc2)Sc2c(Cl)cccc2Cl)cc1 (stereo not given) | 5.06% | 1.97% | 3.57% | 4.57% | 13.2% | 10.2% | 10.2% | 13.5% | 4.83% | 11.4%
CC(C(=O)O)c1cccc(Oc2ccccc2)c1 (stereo not given) | 1.86% and -0.732% | 4.27% and 0.295% | 0.905% and -1.45% | 0.241% and -0.0623% | 1.32% and -0.621% | 2.03% and -0.313% | 0.908% and -1.16% | -2.87% and -3.43% | 3.45% and 0.152% | 0.892% and 1.49%
COc1cnc(NS(=O)(=O)c2ccc(N)cc2)nc1 | -0.629% | 0.775% | -0.856% | 0.181% | -0.248% | 0.442% | 0.00282% | -1.59% | 0.403% | 1.01%
Cc1cccn2c(=O)c(-c3nnn[nH]3)cnc12 | 0.15% | -1.28% | -0.946% | 0.426% | 1.29% | -0.465% | -1.69% | -0.133% | 0.709% | 1.3%
O=C([O-])C(O)[C@H](O)[C@@H](O)[C@H](O)[C@H](O)CO.O=C([O-])C(O)[C@H](O)[C@@H](O)[C@H](O)[C@H](O)CO.[Ca+2] (stereo not given in full) | 2.16% | 4.54% | 2.65% | 1.24% | 2.2% | 1.87% | 2.4% | 0.563% | 2.72% | -0.395%
CCCCCCCCCCCCCCCCO | -0.933% | 2.94% | 1.65% | 1.02% | 2.94% | -1.64% | 11.6% | 2.42% | 0.249% | 1.46%
C=CC(=O)N1CCC[C@@H](n2nc(-c3ccc(Oc4ccccc4)cc3)c3c(N)ncnc32)C1 | 6.19% | 0.894% | 0.519% | 7.17% | 1.36% | 12.5% | 10.8% | -2.32% | 2.15% | -9.86%
CCCNC(=O)NS(=O)(=O)c1ccc(Cl)cc1 | 2.28% | 4.25% | 2.73% | 6.15% | 3.29% | 2.21% | 9.27% | 2.61% | 2.64% | 0.944%
CCc1cc2c(cc1CC)CC(NC[C@H](O)c1ccc(O)c3[nH]c(=O)ccc13)C2 | -0.957% | -0.915% | 0.341% | -1.43% | 0.343% | -1.65% | 23.5% | 1.53% | -4.28% | 0.665%
NC(=O)c1ncn([C@@H]2O[C@H](CO)[C@@H](O)[C@H]2O)n1 | -0.559% | 0.551% | 0.987% | 0.303% | 1.53% | 0.756% | -0.0938% | -0.992% | 2.19% | 0.78%
CC[C@H]1OC(=O)[C@H](C)[C@@H](O[C@H]2C[C@@](C)(OC)[C@@H](O)[C@H](C)O2)[C@H](C)[C@@H](O[C@@H]2O[C@H](C)C[C@H](N(C)C)[C@H]2O)[C@](C)(OC)C[C@@H](C)C(=O)[C@H](C)[C@@H](O)[C@]1(C)O | -1.86% | 0.02% | -2.66% | -0.349% | 1.64% | 0.562% | -3.32% | -2.12% | -0.602% | -13%
CCCN(CCC)S(=O)(=O)c1ccc(C(=O)O)cc1 | -1.26% | 2.49% | 0.672% | 0.0871% | 1.02% | -3.52% | 8.98% | 1.56% | -6.21% | 0.262%
CC1(C)[C@@H](OC(=O)CCC(=O)O)CC[C@]2(C)[C@H]3C(=O)C=C4[C@@H]5C[C@@](C)(C(=O)O)CC[C@]5(C)CC[C@@]4(C)[C@]3(C)CC[C@@H]12 | -0.0896% | -1.93% | -0.476% | -0.36% | 1.22% | -0.666% | 0.455% | -0.927% | 2.1% | 0.0653%
NS(=O)(=O)c1cc2c(cc1Cl)N=C(CSCc1ccccc1)NS2(=O)=O | -2.8% | -0.538% | -2.64% | -1.82% | -3.59% | -4.3% | 3.58% | -1.69% | -6.04% | -0.239%
N=C(N)N | -0.83% | 2.64% | 1.54% | 0.0493% | 0.625% | -0.897% | 7.78% | 1.72% | -0.000495% | -1.47%
C[C@@H](CN1CC(=O)NC(=O)C1)N1CC(=O)NC(=O)C1 | -0.213% | 0.752% | 1.24% | 0.711% | 0.0185% | -0.816% | 2.52% | -0.536% | -1.35% | -1.67%
Cc1ccc(NC(=O)c2ccc(CN3CCN(C)CC3)cc2)cc1Nc1nccc(-c2cccnc2)n1 | 4.56% and 0.376% | 3.89% and 0.0929% | 5.28% and 3.03% | 2.43% and -0.42% | 8.41% and 4.83% | 5.52% and -1.5% | 3.25% and -0.323% | 4.42% and 1.82% | 4.93% and -0.526% | -15.8% and 0.752%
